Assay results: PubChem BioAssay (Tox21)
Inconclusive results are not listed. Unmarked numbers belong to inactive results. Active and inactive are the calls of the source. Calls come from the whole dose curve; as a rule, active = well fitted activation curve with a large enough effect in the repeat runs; inconclusive = weak or mixed curves; inactive = no such curve, though single readings can be large or run the other way.

Target: Nuclear receptor subfamily 1 group I member 2 (Rattus norvegicus) (UniProt Q9R1A7)
Sequence (Q9R1A7 whole entry, looked up): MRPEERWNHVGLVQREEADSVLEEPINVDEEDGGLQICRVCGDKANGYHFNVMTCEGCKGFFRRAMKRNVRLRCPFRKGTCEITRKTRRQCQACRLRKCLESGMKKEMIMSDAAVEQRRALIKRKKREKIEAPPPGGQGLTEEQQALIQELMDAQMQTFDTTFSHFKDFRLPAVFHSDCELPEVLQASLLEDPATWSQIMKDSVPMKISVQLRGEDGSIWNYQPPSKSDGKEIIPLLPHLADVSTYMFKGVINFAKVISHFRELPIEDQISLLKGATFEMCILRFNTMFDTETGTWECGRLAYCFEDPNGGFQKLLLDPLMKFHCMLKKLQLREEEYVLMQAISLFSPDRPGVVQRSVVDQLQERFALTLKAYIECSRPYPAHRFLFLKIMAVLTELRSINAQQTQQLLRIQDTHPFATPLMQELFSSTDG
Assay: Rat pregnane X receptor (rPXR) activation by small molecules, qHTS assay (AID 1346983); note: nearly all actives have a fitted effect of over 20% in size
Settings: rPXR luciferase reporter cells, One-Glo luminescence, 24 h; max activation: hits give high values
Source text: National Center for Advancing Translational Sciences [NCATS] NIH Chemical Genomics Center [NCGC] U.S. Environmental Protection Agency [EPA] National Institutes of Environmental Health Sciences [NIEHS] National Toxicology Program [NTP] Assay overview: The Pregnane X receptor (PXR), a ligand activated nuclear receptor plays a critical role in the regulation of genes involved in drug metabolism and transporters. PXR binds xenobiotics and when compounds interact with PXR produces enhanced expression of CYP3A genes. In humans PXR activation and CYP3A4 induction can be problematic due to their interactions with co-medicated drugs and decrease their efficacy or increase their own metabolism. However, there are known species-specific differences with regard to PXR activation that should be taken into account when animal PXR data are extrapolated to humans. A cell based rat PXR (rPXR) assay (developed by Puracyp, Inc., CA) was used to assess the activation of rPXR.
Assay Protocol Summary: rPXR cells were dispensed at 2,000 per well in 5uL of assay medium into white, solid-bottom 1536-well plates using a Multidrop Combi dispenser (Thermo Scientific). The assay plates were incubated at 37 C for 5hr before transferring 23 nL of test compounds dissolved in DMSO and positive control via Pintool station (Wako). The assay plates were incubated at 37 C for 24 hr. Then 5ul One-Glo assay reagent (Promega) was added to each plate by a Flying Reagent Dispenser (FRD, Aurora Discovery) and following 30 min incubation at room temperature, luciferase activity was quantified on a ViewLux plate reader (Perkin Elmer).
% is set by controls: 0 for no effect and ±100 for the full control effect; potency is the fitted concentration of half-maximal effect.

Compound	max activation	Potency
Cn1c(=O)c2c(ncn2CC2OCCO2)n(C)c1=O	6.17%	
O=C(O)/C=C/c1ccccc1	-6.4%	
Nc1ccc(S(=O)(=O)NC(=O)c2ccccc2)cc1	-3.91%	
Nc1ccc(S(=O)(=O)Nc2ccccn2)cc1	-1.43%	
CC(=O)Nc1ncc([N+](=O)[O-])s1	-3.65%	
COCC(=O)Nc1c(I)c(C(=O)NCC(O)CO)c(I)c(C(=O)N(C)CC(O)CO)c1I (stereo not drawn)	-3.61%	
Cc1c(C(C)C)c(=O)n(-c2ccccc2)n1C	-1.17%	
Cc1oc(=O)oc1CN1CCN(c2cc3c(cc2F)c(=O)c(C(=O)O)c2n3C(C)S2)CC1 (stereo not drawn)	-2.98%	
NC(=O)C1(N2CCCCC2)CCN(CCCC(=O)c2ccc(F)cc2)CC1	0.444%	
NS(=O)(=O)c1ccc(Cl)c(S(N)(=O)=O)c1	-3.93%	
C[C@H]1O[C@H](O[C@H]2[C@H](O)[C@@H](O)[C@@H](O[C@H]3[C@H](O)[C@@H](O)[C@H](O)O[C@@H]3CO)O[C@@H]2CO)[C@H](O)[C@@H](O)[C@@H]1N[C@H]1C=C(CO)[C@@H](O)[C@H](O)[C@H]1O	-1.07%	
C[C@@H]1C[C@H]2[C@@H]3C[C@H](F)C4=CC(=O)C=C[C@]4(C)[C@@]3(F)[C@@H](O)C[C@]2(C)[C@@]1(O)C(=O)CO		1410 nM (active)
Cc1ccc2c(c1)c1c3n2CCNC3CCC1 (stereo not drawn)	-0.806%	
NC(=O)NC(=O)Cc1ccccc1	-4.53%	
CNCc1ccccc1	-0.758%	
O=C(/C=C/c1ccccc1)NCCO	-0.885%	
O=c1[nH]c(=O)c2[nH]c(=O)[nH]c2[nH]1	-2.16%	
NCCc1ccn[nH]1	-4.71%	
O=c1[nH]c(=O)c2ccccc2o1	-5.11%	

Compound	max activation	Potency
F[Si-2](F)(F)(F)(F)F	-2.73%	
CCC1Nc2cc(Cl)c(S(N)(=O)=O)cc2S(=O)(=O)N1 (stereo not drawn)	-2.65%	
CCNC(=O)/C=C/c1cccc(Br)c1	11.4%	
COc1cc2c3cc1Oc1cc(ccc1O)C[C@@H]1c4c(cc(OC)c(O)c4Oc4ccc(cc4)C[C@@H]3N(C)CC2)CC[N+]1(C)C	-3.43%	
NS(=O)(=O)c1cc2c(cc1Cl)NC(C(Cl)Cl)NS2(=O)=O (stereo not drawn)	3.75%	
OC(CCN1CCCCC1)(c1ccccc1)c1ccccc1	-1.14%	
COc1ccc(/C=N/NC(=O)c2ccncc2)cc1OC	-2.5%	
O=c1cc(O)c(Cl)c[nH]1	-3.03%	
Cc1ccc(S(=O)(=O)NC(=O)NC2CCCCCCC2)cc1	-1.92%	
O=C(Nc1cccc(C2=NCCN2)c1)Nc1cccc(C2=NCCN2)c1	-0.171%	
COc1cc2c(Nc3ccc(Br)cc3F)ncnc2cc1OCC1CCN(C)CC1	-20.7%	
O=C(CN1CCN(Cc2ccc3c(c2)OCO3)CC1)N1c2ccccc2Sc2ccccc21	6.39%	
CC(C)(CO)[C@@H](O)C(=O)NCCCO	-0.489%	
Nc1ccc(/C=C/c2ccc(N)cc2S(=O)(=O)O)c(S(=O)(=O)O)c1	-1.81%	
CC(=O)N(CC(O)CO)c1c(I)c(C(=O)NCC(O)CO)c(I)c(C(=O)NCC(O)CO)c1I (stereo not drawn)	-0.214%	
NS(=O)(=O)c1cc2c(cc1Cl)NC(CC1CCCC1)NS2(=O)=O (stereo not drawn)	-1.01%	
O=C(Oc1ccccc1C(=O)O)c1ccccc1O	-2.38%	
CN[C@@H]1[C@H](O)[C@H](NC)[C@H]2O[C@@]3(O)C(=O)C[C@@H](C)O[C@H]3O[C@@H]2[C@H]1O	-0.189%	
Cc1cccc(Nc2ccncc2S(=O)(=O)NC(=O)NC(C)C)c1	-0.7%	
